Experimental data published in PubChem BioAssay (NCI).
About 83,000 compounds went through this panel and 20% of them were active in at least one assay; those are over-represented in the sample as a whole.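 Cell lines were cultured in 96-well plates, exposed to a single compound concentration, and assessed for percent growth 48 hours later.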 Active and inactive are the calls of the source. The calls were made as follows: active = growth percent below 10; inactive = the rest.

System: U251 CNS
Experiment: NCI-60 one-dose screen, 48 h (100 = growth as untreated, 0 = no growth, -100 = all killed)
Settings: 10 µM unless noted

SMILES | growth
Fc1ccc(C2=NN(c3ccccc3)C(c3sc(N(CCCl)CCCl)nc3Cl)C2)cc1 (centres undefined) | 85.9% (inactive)
CC[C@H](C)[C@H](NC(=O)Nc1ccccc1)C(=O)N(C)[C@H](C[C@@H](OC(C)=O)c1nc(C(=O)N[C@@H](Cc2ccccc2)C[C@H](C)C(=O)OC)cs1)C(C)C | 7.23% (active)
c1ccc(CCN2CCCCC2Cc2ccccc2)cc1 (centres undefined) | 98.5% (inactive)
CC(=O)O[C@H]1CCC2(C)C(=CCC3C2CCC2(C)/C(=N/OC(=O)c4ccc(N(CCCl)CCCl)cc4)CCC32)C1 (some centres undefined) | -27.2% (active)
O=C(N/N=C/c1ccc(N(CCCl)CCCl)cc1)c1cc(=O)[nH]c(=O)[nH]1 | 98.2% (inactive)
O=[As]c1ccc(C(=O)c2ccc(Oc3ccccc3)cc2)cc1 (centres undefined) | -100% (active)
O=[N+]([O-])c1cc([N+](=O)[O-])c(Cl)c(Cl)c1Cl | -79.4% (active)
Cc1cc(NC(=O)NCCOc2ccc(N3C(N)=NC(N)=NC3(C)C)cc2Cl)ccc1S(=O)(=O)F | 10.7% (inactive)
COc1ccc2c(c1)NC1=C(C(=O)OC1)C2c1cc(OC)c(OC)c(OC)c1 (centres undefined) | 5.77% (active)
C=CCc1ccc(OC(=O)Cc2ccccc2)c(OC)c1 | 99.3% (inactive)
CC(C)(O)/C=C/C(=O)[C@](C)(O)[C@H]1[C@H](O)C[C@@]2(C)[C@@H]3CC=C4[C@@H](C=C(O)C(=O)C4(C)C)[C@]3(C)C(=O)C[C@]12C | -77.5% (active)
C[C@]12CCc3sc(-c4ccc(Cl)cc4)nc3C1=CC[C@@H]1[C@@H]2CC[C@]2(C)C(=O)CC[C@@H]12 | 36.7% (inactive)
C=CCC1(CC)C(=O)NC(=S)NC1=O | 101% (inactive)
NC(Cc1ccc2c(c1)OCO2)c1ccc2c(c1)OCO2 (centres undefined) | 107% (inactive)
O=C(CF)N(O)c1ccc(/C=C/c2ccccc2)cc1 | 35.6% (inactive)
COc1ccc(/C=C(/C(=O)N2CCCC2)c2cc(OC)c(OC)c(OC)c2)cc1N | 31% (inactive)
Nc1nc(N)c(-c2ccc(Cl)c(Cl)c2)c(/C=C/c2ccc(S(=O)(=O)F)cc2)n1 | 89.1% (inactive)
Nc1c(Br)cc([N+](=O)[O-])cc1[N+](=O)[O-] | 101% (inactive)
Oc1ccc(O)c2c1C1(Cl)C(Cl)=C(Cl)C2(Cl)C1(Cl)Cl | 51.6% (inactive)
CN(C)P1(N(C)C)=NP(N(C)C)(N(C)C)=NP(N(C)C)(N(C)C)=N1 | 97.9% (inactive)

SMILES | growth
CNC(=O)Oc1cccc(OC)c1 | 110% (inactive)
C=C=[CH][Sn]([c]1ccccc1)([c]1ccccc1)[c]1ccccc1 | -75.6% (active)
NC(=O)SCC(=O)Nc1ccc([As](=O)(O)O)cc1 | 44.4% (inactive)
C[C@]12CC[C@H]3[C@@H](C[C@@H]4N=C(c5ccc(O)cc5)S[C@@]45C[C@H](O)CC[C@]35C)[C@@H]1CC[C@@H]2O | 20.1% (inactive)
CC1(C)N=C(N)N=C(N)N1c1ccc(CCCCc2ccc(S(=O)(=O)F)cc2)cc1 | 16.7% (inactive)
Nc1c(Br)cc2c3c(cccc13)-c1ccccc1-2 | 60.1% (inactive)
COc1cc2c(cc1OC)CN(C)C(C)C2 (centres undefined) | 101% (inactive)
CC(C)C1c2ccc(O)cc2Oc2nc(N)c(C#N)c(N)c21 (centres undefined) | 95.8% (inactive)
c1ccc2nc(OCCN3CC3)ccc2c1 | 85.1% (inactive)
CC1(C)N=C(N)N=C(N)N1c1ccc(CNC(=O)Nc2ccc(S(=O)(=O)F)c(Cl)c2)c(Cl)c1 | 11.3% (inactive)
c1ccc(-c2ccc3ccccc3[o+]2)cc1 | 93.4% (inactive)
CSc1ccccc1NP1(=O)OCC(C)([N+](=O)[O-])CO1 (centres undefined) | 95.8% (inactive)
CC1COC(=O)C1 (centres undefined) | 102% (inactive)
C[CH2][Pb]([CH2]C)([CH2]C)[O]C(=O)COc1ccccc1 | -1.93% (active)
COc1ccc(/C=C\c2cc(OC)c(OC)c(OC)c2)cc1N/C=C\C(=O)c1c[nH]c2ccccc12 | 15.5% (inactive)
CCCC(C)(C)c1ccc2c(c1)OC(C)(C)[C@@H]1CC=C(C)C[C@@H]21 | 96.2% (inactive)
OC1(c2ccc(Cl)cc2Cl)c2ccccc2C2=NCCN21 (centres undefined) | 89.5% (inactive)
CC1(CF)NC(=O)NC1=O (centres undefined) | 115% (inactive)
O=C(Nc1ccc(S(=O)(=O)F)cc1)Oc1ccccc1 | 96.8% (inactive)

System: PC-3 prostate
Experiment: as above
Settings: 10 µM unless noted

SMILES | growth
Fc1ccc(C2=NN(c3ccccc3)C(c3sc(N(CCCl)CCCl)nc3Cl)C2)cc1 (centres undefined) | 68.2% (inactive)
CC[C@H](C)[C@H](NC(=O)Nc1ccccc1)C(=O)N(C)[C@H](C[C@@H](OC(C)=O)c1nc(C(=O)N[C@@H](Cc2ccccc2)C[C@H](C)C(=O)OC)cs1)C(C)C | 21.6% (inactive)
CC(=O)O[C@H]1CCC2(C)C(=CCC3C2CCC2(C)/C(=N/OC(=O)c4ccc(N(CCCl)CCCl)cc4)CCC32)C1 (some centres undefined) | 47.8% (inactive)
O=C(N/N=C/c1ccc(N(CCCl)CCCl)cc1)c1cc(=O)[nH]c(=O)[nH]1 | 89.2% (inactive)
O=[As]c1ccc(C(=O)c2ccc(Oc3ccccc3)cc2)cc1 (centres undefined) | -61.4% (active)
O=[N+]([O-])c1cc([N+](=O)[O-])c(Cl)c(Cl)c1Cl | 57.1% (inactive)
Cc1cc(NC(=O)NCCOc2ccc(N3C(N)=NC(N)=NC3(C)C)cc2Cl)ccc1S(=O)(=O)F | -2.88% (active)
COc1ccc2c(c1)NC1=C(C(=O)OC1)C2c1cc(OC)c(OC)c(OC)c1 (centres undefined) | 20.6% (inactive)
C=CCc1ccc(OC(=O)Cc2ccccc2)c(OC)c1 | 100% (inactive)
CC(C)(O)/C=C/C(=O)[C@](C)(O)[C@H]1[C@H](O)C[C@@]2(C)[C@@H]3CC=C4[C@@H](C=C(O)C(=O)C4(C)C)[C@]3(C)C(=O)C[C@]12C | -58.8% (active)
C[C@]12CCc3sc(-c4ccc(Cl)cc4)nc3C1=CC[C@@H]1[C@@H]2CC[C@]2(C)C(=O)CC[C@@H]12 | 50% (inactive)
NC(Cc1ccc2c(c1)OCO2)c1ccc2c(c1)OCO2 (centres undefined) | 93.4% (inactive)
O=C(CF)N(O)c1ccc(/C=C/c2ccccc2)cc1 | 62.3% (inactive)
COc1ccc(/C=C(/C(=O)N2CCCC2)c2cc(OC)c(OC)c(OC)c2)cc1N | 14.5% (inactive)
Nc1nc(N)c(-c2ccc(Cl)c(Cl)c2)c(/C=C/c2ccc(S(=O)(=O)F)cc2)n1 | 65% (inactive)
Nc1c(Br)cc([N+](=O)[O-])cc1[N+](=O)[O-] | 102% (inactive)
Oc1ccc(O)c2c1C1(Cl)C(Cl)=C(Cl)C2(Cl)C1(Cl)Cl | 42.4% (inactive)
CN(C)P1(N(C)C)=NP(N(C)C)(N(C)C)=NP(N(C)C)(N(C)C)=N1 | 90% (inactive)

SMILES | growth
CCCCNCCc1ccccn1 | 96% (inactive)
CNC(=O)Oc1cccc(OC)c1 | 109% (inactive)
C=C=[CH][Sn]([c]1ccccc1)([c]1ccccc1)[c]1ccccc1 | -50.5% (active)
NC(=O)SCC(=O)Nc1ccc([As](=O)(O)O)cc1 | 77.8% (inactive)
C[C@]12CC[C@H]3[C@@H](C[C@@H]4N=C(c5ccc(O)cc5)S[C@@]45C[C@H](O)CC[C@]35C)[C@@H]1CC[C@@H]2O | 49.5% (inactive)
CC1(C)N=C(N)N=C(N)N1c1ccc(CCCCc2ccc(S(=O)(=O)F)cc2)cc1 | 12.5% (inactive)
Nc1c(Br)cc2c3c(cccc13)-c1ccccc1-2 | 47.4% (inactive)
COc1cc2c(cc1OC)CN(C)C(C)C2 (centres undefined) | 97.4% (inactive)
CC(C)C1c2ccc(O)cc2Oc2nc(N)c(C#N)c(N)c21 (centres undefined) | 92.1% (inactive)
c1ccc(-c2ccc3ccccc3[o+]2)cc1 | 76.3% (inactive)
CC1COC(=O)C1 (centres undefined) | 102% (inactive)
C[CH2][Pb]([CH2]C)([CH2]C)[O]C(=O)COc1ccccc1 | 20.3% (inactive)
COc1ccc(/C=C\c2cc(OC)c(OC)c(OC)c2)cc1N/C=C\C(=O)c1c[nH]c2ccccc12 | 10.4% (inactive)
CCCC(C)(C)c1ccc2c(c1)OC(C)(C)[C@@H]1CC=C(C)C[C@@H]21 | 84.3% (inactive)
OC1(c2ccc(Cl)cc2Cl)c2ccccc2C2=NCCN21 (centres undefined) | 79% (inactive)
CC1(CF)NC(=O)NC1=O (centres undefined) | 101% (inactive)
O=C(Nc1ccc(S(=O)(=O)F)cc1)Oc1ccccc1 | 93.4% (inactive)
